What was measured:
Test in all cases: DAPPL (digital affinity profiling via proximity ligation, sequencing); 10 mM Tris-HCl pH 7.5, 50 mM NaCl, 1 mM DTT, 4% glycerol, room temperature, 30 min; GST-TFs on glutathione beads, 16-mer random dsDNA library, 0.1% formaldehyde crosslink after washing; high values mean tight binding
FLI1 = biological target: T1, FLI1 (Homo sapiens, UniProt Q01543 1-452); settings: protein: recombinant; tags: N-terminal GST; dsDNA, one strand shown
T1 sequence: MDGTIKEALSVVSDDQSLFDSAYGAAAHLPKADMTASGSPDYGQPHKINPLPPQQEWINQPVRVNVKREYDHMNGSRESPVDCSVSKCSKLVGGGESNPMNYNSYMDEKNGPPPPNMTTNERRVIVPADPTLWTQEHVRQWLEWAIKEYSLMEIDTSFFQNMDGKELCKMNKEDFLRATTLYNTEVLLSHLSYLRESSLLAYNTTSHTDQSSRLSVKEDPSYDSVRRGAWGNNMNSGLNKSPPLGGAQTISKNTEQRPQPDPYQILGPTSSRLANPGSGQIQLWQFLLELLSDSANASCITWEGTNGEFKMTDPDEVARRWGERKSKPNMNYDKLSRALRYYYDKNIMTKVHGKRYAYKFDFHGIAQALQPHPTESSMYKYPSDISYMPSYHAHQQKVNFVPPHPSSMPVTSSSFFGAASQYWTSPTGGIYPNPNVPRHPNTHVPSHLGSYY
Procedure, shortened: (§1)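 After expression in yeast as GST fusions, human transcription factors were bound to glutathione beads, DNA-barcoded and mixed with a tag-only sample. The pools were incubated with 200 nmole of a 16-mer random double-stranded DNA library in Tris/NaCl/DTT/glycerol buffer (30 min, room temperature), washed and crosslinked with 0.1% formaldehyde. Proximity ligation with BsaI/T4 ligase ran for 1 h at 37 °C, before PCR amplification and sequencing on an Illumina NextSeq500. Binding signal is a hexamer's read frequency for a factor divided by its frequency for the tag-only sample.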

ELK1 = biological target: T2, ELK1 (Homo sapiens, UniProt P19419 1-428); settings: protein: recombinant; tags: N-terminal GST; dsDNA, one strand shown
T2 sequence: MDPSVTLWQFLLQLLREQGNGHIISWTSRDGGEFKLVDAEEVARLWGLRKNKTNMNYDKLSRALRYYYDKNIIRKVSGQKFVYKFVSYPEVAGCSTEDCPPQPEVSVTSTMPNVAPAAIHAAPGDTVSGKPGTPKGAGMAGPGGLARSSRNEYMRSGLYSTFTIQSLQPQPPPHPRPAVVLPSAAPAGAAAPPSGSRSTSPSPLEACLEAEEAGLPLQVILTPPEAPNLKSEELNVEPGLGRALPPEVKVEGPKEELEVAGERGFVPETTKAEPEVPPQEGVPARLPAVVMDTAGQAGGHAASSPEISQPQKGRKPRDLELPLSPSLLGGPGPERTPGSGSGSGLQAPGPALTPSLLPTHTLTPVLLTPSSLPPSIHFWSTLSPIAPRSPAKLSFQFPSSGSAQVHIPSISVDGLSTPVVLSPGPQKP
Procedure, shortened: as §1

GABPA = biological target: T3, GABPA (Homo sapiens, UniProt Q06546 1-454); settings: protein: recombinant; tags: N-terminal GST; dsDNA, one strand shown
T3 sequence: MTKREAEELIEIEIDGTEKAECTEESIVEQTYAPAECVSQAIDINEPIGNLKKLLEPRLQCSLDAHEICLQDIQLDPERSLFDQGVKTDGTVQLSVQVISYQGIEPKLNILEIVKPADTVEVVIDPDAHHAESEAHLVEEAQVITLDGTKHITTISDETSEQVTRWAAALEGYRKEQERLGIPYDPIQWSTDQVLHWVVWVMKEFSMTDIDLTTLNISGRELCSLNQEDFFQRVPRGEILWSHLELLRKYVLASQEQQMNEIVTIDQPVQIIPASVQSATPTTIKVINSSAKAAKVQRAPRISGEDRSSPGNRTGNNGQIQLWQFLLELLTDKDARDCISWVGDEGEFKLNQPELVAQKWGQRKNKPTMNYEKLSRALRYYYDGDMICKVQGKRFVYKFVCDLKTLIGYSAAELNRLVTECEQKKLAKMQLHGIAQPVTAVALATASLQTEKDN
Procedure, shortened: as §1

ERG = biological target: T4, ERG (Homo sapiens, UniProt P11308 1-479); settings: protein: recombinant; tags: N-terminal GST; dsDNA, one strand shown
T4 sequence: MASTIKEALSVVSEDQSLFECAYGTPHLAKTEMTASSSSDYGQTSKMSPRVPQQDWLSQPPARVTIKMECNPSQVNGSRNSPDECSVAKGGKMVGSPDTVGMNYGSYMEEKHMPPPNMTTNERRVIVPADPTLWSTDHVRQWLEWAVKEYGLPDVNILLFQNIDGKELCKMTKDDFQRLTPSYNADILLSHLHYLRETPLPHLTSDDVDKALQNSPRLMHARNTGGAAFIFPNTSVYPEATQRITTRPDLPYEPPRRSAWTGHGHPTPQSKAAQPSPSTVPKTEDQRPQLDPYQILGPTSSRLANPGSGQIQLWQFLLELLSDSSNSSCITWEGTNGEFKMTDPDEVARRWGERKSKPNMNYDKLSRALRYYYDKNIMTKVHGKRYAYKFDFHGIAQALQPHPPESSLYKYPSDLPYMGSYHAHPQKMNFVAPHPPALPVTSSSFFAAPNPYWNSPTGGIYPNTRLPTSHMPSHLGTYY
Procedure, shortened: as §1

ELF1 = ELF1 (Homo sapiens, UniProt P32519 1-619); settings: protein: recombinant; tags: N-terminal GST; dsDNA, one strand shown
Procedure, shortened: as §1

EHF = biological target: T5, EHF (Homo sapiens, UniProt Q9NZC4 1-300); settings: protein: recombinant; tags: N-terminal GST; dsDNA, one strand shown
T5 sequence: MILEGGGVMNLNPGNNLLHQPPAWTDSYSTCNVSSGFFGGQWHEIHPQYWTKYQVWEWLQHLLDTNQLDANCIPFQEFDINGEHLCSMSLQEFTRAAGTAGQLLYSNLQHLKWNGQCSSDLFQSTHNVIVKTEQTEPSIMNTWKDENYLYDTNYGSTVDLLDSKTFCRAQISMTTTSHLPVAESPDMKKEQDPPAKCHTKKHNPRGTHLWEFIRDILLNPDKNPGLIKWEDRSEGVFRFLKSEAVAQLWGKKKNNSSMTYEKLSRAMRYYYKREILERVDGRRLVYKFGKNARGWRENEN
Procedure, shortened: as §1

SPI1 = SPI1 (Homo sapiens, UniProt P17947 1-270); settings: protein: recombinant; tags: N-terminal GST; dsDNA, one strand shown
Procedure, shortened: as §1

SPIB = SPIB (Homo sapiens, UniProt Q01892 1-262); settings: protein: recombinant; tags: N-terminal GST; dsDNA, one strand shown
Procedure, shortened: as §1

FEV = biological target: T6, FEV (Homo sapiens, UniProt Q99581 1-238); settings: protein: recombinant; tags: N-terminal GST; dsDNA, one strand shown
T6 sequence: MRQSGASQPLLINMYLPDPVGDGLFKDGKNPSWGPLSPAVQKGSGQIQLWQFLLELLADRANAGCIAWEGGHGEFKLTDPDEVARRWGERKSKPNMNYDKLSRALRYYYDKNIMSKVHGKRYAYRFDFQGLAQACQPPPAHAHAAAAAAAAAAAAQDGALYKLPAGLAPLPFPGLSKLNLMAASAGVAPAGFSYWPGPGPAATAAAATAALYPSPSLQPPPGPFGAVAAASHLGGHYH
Procedure, shortened: as §1

ETV5 = ETV5 (Homo sapiens, UniProt P41161 1-510); settings: protein: recombinant; tags: N-terminal GST; dsDNA, one strand shown
Procedure, shortened: as §1

HSF1 = HSF1 (Homo sapiens, UniProt Q00613 1-529); settings: protein: recombinant; tags: N-terminal GST; chain copies: 3; dsDNA, one strand shown
Procedure, shortened: as §1

SPIC = biological target: T7, SPIC (Homo sapiens, UniProt Q8N5J4 1-248); settings: protein: recombinant; tags: N-terminal GST; dsDNA, one strand shown
T7 sequence: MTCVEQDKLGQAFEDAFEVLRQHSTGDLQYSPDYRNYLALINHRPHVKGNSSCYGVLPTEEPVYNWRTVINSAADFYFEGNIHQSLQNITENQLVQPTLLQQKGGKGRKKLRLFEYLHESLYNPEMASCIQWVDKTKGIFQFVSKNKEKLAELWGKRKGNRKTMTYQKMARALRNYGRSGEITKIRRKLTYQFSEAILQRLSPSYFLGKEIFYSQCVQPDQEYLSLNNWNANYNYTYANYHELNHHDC
Procedure, shortened: as §1

ELF4 = ELF4 (Homo sapiens, UniProt Q99607 1-663); settings: protein: recombinant; tags: N-terminal GST; dsDNA, one strand shown
Procedure, shortened: as §1

ELK4 = biological target: T8, ELK4 (Homo sapiens, UniProt P28324-2 1-405); settings: protein: recombinant; tags: N-terminal GST; dsDNA, one strand shown
T8 sequence: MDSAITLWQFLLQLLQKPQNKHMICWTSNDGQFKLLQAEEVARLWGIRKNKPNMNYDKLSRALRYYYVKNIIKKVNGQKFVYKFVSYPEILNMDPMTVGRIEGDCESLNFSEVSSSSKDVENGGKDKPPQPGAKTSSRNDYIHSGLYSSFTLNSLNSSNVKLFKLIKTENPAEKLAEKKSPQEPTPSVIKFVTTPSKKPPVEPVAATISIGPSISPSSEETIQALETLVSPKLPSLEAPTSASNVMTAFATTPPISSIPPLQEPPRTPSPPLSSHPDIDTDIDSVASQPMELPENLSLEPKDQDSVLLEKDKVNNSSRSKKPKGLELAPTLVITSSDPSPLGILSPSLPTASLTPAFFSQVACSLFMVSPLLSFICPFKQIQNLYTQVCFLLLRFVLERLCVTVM
Procedure, shortened: as §1

ETV2 = biological target: T9, ETV2 (Homo sapiens, UniProt O00321 1-342); settings: protein: recombinant; tags: N-terminal GST; dsDNA, one strand shown
T9 sequence: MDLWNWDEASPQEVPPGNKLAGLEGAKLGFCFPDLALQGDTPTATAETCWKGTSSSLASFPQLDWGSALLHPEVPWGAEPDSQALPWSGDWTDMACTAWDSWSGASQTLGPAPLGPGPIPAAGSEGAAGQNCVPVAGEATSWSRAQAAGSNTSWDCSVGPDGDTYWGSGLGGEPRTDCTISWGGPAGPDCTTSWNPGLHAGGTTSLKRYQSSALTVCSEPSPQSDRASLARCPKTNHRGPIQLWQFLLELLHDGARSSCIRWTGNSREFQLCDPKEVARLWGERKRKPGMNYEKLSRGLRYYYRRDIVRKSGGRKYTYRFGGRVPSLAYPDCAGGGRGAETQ
Procedure, shortened: as §1

ELF3 = biological target: T10, ELF3 (Homo sapiens, UniProt P78545 1-371); settings: protein: recombinant; tags: N-terminal GST; dsDNA, one strand shown
T10 sequence: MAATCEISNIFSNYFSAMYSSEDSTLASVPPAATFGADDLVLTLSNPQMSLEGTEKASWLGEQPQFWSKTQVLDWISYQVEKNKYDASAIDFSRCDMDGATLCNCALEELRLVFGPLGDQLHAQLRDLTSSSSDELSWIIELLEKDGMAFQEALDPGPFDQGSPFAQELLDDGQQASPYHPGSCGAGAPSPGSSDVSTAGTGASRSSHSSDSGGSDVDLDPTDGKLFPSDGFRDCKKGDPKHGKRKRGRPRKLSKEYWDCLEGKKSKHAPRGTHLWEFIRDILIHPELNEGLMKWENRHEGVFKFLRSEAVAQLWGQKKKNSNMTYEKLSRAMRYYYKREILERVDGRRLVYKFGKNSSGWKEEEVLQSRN
Procedure, shortened: as §1

ETV1 = ETV1 (Homo sapiens, UniProt P50549 1-477); settings: protein: recombinant; tags: N-terminal GST; dsDNA, one strand shown
Procedure, shortened: as §1

ELF1, sequence (P32519 whole entry): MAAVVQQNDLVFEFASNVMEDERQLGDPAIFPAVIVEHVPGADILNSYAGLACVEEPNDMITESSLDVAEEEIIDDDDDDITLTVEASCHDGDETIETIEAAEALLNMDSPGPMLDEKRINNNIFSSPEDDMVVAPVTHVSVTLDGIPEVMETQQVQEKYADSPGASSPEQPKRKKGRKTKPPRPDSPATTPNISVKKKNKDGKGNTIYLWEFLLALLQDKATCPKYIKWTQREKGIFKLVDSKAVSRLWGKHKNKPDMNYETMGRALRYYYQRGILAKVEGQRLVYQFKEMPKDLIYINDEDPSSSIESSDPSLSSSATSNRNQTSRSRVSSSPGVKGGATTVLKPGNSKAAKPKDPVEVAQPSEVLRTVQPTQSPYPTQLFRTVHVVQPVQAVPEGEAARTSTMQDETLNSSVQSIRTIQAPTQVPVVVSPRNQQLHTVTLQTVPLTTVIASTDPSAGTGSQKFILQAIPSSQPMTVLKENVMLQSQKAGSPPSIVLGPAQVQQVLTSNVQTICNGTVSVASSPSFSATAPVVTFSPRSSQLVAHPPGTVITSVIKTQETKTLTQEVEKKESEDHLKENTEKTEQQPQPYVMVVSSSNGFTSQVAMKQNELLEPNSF
SPIB, sequence (Q01892 whole entry): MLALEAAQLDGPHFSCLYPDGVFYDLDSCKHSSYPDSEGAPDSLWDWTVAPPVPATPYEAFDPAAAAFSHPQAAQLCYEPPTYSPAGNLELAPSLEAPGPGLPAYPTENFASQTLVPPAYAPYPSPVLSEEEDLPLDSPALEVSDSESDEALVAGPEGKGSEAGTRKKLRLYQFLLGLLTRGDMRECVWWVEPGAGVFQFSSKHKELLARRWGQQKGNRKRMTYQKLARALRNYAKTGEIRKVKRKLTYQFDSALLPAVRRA
ETV5, sequence (P41161 whole entry): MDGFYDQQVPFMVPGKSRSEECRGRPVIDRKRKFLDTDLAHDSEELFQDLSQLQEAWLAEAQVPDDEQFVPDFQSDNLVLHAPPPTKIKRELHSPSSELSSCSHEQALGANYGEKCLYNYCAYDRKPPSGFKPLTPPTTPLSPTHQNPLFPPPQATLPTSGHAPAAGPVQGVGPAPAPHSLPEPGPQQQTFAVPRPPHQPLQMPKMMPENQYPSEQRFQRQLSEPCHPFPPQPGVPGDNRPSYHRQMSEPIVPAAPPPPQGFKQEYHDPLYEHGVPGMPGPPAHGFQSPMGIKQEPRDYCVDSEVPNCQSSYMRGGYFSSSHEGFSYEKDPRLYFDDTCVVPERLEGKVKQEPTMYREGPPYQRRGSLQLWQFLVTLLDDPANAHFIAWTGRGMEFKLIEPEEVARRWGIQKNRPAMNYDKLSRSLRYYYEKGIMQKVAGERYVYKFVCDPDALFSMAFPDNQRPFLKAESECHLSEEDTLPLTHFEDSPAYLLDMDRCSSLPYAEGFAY
ELF4, sequence (Q99607 whole entry): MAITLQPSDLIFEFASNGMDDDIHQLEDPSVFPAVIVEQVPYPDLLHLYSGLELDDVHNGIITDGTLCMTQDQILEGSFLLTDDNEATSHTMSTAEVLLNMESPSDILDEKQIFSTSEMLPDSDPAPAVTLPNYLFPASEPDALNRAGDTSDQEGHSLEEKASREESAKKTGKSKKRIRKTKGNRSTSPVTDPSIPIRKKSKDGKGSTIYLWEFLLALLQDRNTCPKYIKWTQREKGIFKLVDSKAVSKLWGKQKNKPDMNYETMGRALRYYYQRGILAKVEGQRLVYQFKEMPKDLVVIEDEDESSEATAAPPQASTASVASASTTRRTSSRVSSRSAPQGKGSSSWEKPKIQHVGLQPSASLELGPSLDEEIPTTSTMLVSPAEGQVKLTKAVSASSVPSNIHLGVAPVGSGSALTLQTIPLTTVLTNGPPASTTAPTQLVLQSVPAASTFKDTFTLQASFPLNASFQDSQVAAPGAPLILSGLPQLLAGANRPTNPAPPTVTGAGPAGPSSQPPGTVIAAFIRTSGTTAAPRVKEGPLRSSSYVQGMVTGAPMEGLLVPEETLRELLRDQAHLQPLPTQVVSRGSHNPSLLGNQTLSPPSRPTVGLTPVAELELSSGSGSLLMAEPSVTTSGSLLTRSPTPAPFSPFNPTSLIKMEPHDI
ETV1, sequence (P50549 whole entry): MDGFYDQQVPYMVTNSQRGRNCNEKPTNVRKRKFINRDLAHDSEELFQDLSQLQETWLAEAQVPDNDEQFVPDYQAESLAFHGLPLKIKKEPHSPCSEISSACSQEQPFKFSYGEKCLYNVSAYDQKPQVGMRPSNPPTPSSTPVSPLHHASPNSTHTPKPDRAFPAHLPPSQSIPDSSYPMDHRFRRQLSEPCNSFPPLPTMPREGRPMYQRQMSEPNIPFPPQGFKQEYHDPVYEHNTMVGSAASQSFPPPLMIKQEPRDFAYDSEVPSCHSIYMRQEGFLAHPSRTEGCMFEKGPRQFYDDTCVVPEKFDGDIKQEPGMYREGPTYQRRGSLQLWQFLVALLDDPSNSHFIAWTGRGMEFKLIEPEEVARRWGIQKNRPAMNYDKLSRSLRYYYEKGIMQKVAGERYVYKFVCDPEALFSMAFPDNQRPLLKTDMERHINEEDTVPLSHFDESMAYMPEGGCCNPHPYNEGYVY
HSF1, sequence (Q00613 whole entry): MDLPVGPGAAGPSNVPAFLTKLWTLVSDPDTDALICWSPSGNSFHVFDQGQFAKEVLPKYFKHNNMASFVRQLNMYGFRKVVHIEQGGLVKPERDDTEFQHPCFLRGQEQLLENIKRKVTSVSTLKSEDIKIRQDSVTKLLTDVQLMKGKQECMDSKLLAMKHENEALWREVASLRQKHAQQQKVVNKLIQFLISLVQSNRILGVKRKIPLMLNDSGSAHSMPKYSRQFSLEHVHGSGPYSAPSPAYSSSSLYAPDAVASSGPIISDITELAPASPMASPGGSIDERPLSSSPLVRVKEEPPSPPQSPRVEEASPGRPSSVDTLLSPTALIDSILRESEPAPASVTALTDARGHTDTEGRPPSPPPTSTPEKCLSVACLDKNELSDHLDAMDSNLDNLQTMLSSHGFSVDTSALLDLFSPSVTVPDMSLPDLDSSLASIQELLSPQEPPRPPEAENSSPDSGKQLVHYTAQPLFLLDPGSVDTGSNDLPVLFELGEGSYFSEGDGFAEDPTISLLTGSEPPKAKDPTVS

Sequence: GTGCTC
- binding signal (FLI1): 1.26 fold enrichment (6-mer frequency, TF over GST control)
- binding signal (ELK1): 1.18 fold enrichment (6-mer frequency, TF over GST control)
- binding signal (GABPA): 1.25 fold enrichment (6-mer frequency, TF over GST control)
- binding signal (ERG): 1.2 fold enrichment (6-mer frequency, TF over GST control)
- binding signal (ELF1): 1.19 fold enrichment (6-mer frequency, TF over GST control)
- binding signal (EHF): 1.22 fold enrichment (6-mer frequency, TF over GST control)
- binding signal (SPI1): 1.36 fold enrichment (6-mer frequency, TF over GST control)
- binding signal (SPIB): 1.3 fold enrichment (6-mer frequency, TF over GST control)
- binding signal (FEV): 1.11 fold enrichment (6-mer frequency, TF over GST control)
- binding signal (ETV5): 1.15 fold enrichment (6-mer frequency, TF over GST control)
- binding signal (HSF1): 1.05 fold enrichment (6-mer frequency, TF over GST control)
- binding signal (SPIC): 1.21 fold enrichment (6-mer frequency, TF over GST control)
- binding signal (ELF4): 1.12 fold enrichment (6-mer frequency, TF over GST control)
- binding signal (ELK4): 1.05 fold enrichment (6-mer frequency, TF over GST control)
- binding signal (ETV2): 1.16 fold enrichment (6-mer frequency, TF over GST control)
- binding signal (ELF3): 1.26 fold enrichment (6-mer frequency, TF over GST control)
- binding signal (ETV1): 1.29 fold enrichment (6-mer frequency, TF over GST control)

Reference: PMC7862700, “An all-to-all approach to the identification of sequence-specific readers for epigenetic DNA modifications on cytosine”
